Pf growth 48h: inhibits P. falciparum growth in the first generation, 48 h | Potency, µM (series often up to 28.7 µM), without a hit: at the highest dose activity change, negative = inhibition, hits mostly inhibitors | 310,000 compounds, 5.9% hits | AID 504832 | P. falciparum luciferase growth in erythrocytes, 48 h; also: potency is read from the fitted curve at half-maximal effect; % is scaled to controls: 0 for no effect and ±100 for the full control effect
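First compound was added to culture medium, then infected red cells at 0.1% parasitemia and 2% hematocrit (final). After incubation at 37 C under 5% CO2, luciferase detection reagent was dispensed and light output recorded.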
SARS PLP yeast: SARS-CoV PLP inhibition in yeast. 330,000 compounds, 0.19% hits. Potency, µM (doses to about 32.9 µM), for the others: at the highest dose activity, positive = growth rescue, actives largely listed as activators. AID 485353. S. cerevisiae expressing SARS-CoV PLpro, growth rescue; calls by dose curve; also: potency is read from the fitted curve at half-maximal effect; 0% is about no effect; nearly all actives have a fitted effect of over 55% in size
AMA1-RON2 inh: AMA1-RON2 (P. falciparum) interaction inhibition. AlphaScreen AMA1-biotinylated RON2 peptide binding. Potency, µM (highest dose often 58.2 µM), for inactives: top-dose activity change, negative = inhibition, hits mostly inhibitors. 360,000 compounds, 0.2% hits;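 also: potency is read from the fitted curve at half-maximal effect; 0% = vehicle wells and -100% = peptide control; nearly all actives have a fitted effect of over 45% in size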
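AMA1 (3D7) with his tag at 25 nM final met compounds first, then biotinylated RON2 peptide at 25 nM; detection used donor plus acceptor beads, 10 µg/mL apiece, read by AlphaScreen after 30 min at room temperature.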
Pf growth 96h: P. falciparum growth inhibition at 96 hours; 320,000 compounds, 6.9% hits; P. falciparum luciferase reporter growth, 96 h; Potency, µM (top dose mostly 28.7 µM), for inactives: at the top dose activity change, negative = inhibition, hits mostly inhibitors; also: potency is read from the fitted curve at half-maximal effect; % is scaled to controls: 0 for no effect and ±100 for the full control effect
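Readout is luminescence from an integrated firefly luciferase in P. falciparum. Red cells, 2% hematocrit and 0.05% parasitemia final, were cultured with compound through two parasite generations (96 hours) at 37 C, 5% CO2.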
Cycloheximide cs: affects cycloheximide protein synthesis inhibition readout, counter-screen. AID 2314. 300,000 compounds, 12% hits. cell reporter, cycloheximide protein synthesis inhibition counterscreen. max response, %; in the data active = max response mostly above about 13%, no sharp cut-off; inactive = mostly below about 14%; also: read at 38.3 µM for the half of the compounds with a filed dose; 0% is about no effect
Shiga toxin inh: inhibitors of Shiga toxin in Vero cells. Vero cells, Shiga toxin protein synthesis inhibition reporter. inhibition, % at 38.7 µM. 290,000 compounds, 9.2% hits; in the data active = inhibition mostly above about 28%, no sharp cut-off; inactive = mostly below about 43%; also: 0% is about no effect
Starred values were filed as active, the others as inactive; u = inconclusive; x = not tested or not shown; + = active, no number; ! = not active in a repeat. This is a sample that favours compounds with a hit; in the whole collection about 19% have one here. Unless noted, calls follow the shape of the dose curve; as a rule, active = well fitted curve in the direction sought with a large enough effect; inconclusive = small, poorly fitted or top-dose-only effect, or another doubt; inactive = no such curve, though single readings can be large; an effect the other way counts as inactive or inconclusive.

SMILES	Pf growth 48h	SARS PLP yeast	AMA1-RON2 inh	Pf growth 96h	Cycloheximide cs	Shiga toxin inh
COc1cc(/C=C2\C(=O)N(C)C(=S)N2C)ccc1O	3%	-4%	22%	32%	13	14
Brc1ccc(NC2=Nc3ccccc3CC2)cc1	10%	-2%	-2%	-41%	56*	+
COc1ccc(-c2cc(C(=O)OCc3ccccn3)c3ccccc3n2)cc1	u	-9%	-4%	u	27*	10
Cc1cccc([C@@H]2[C@@H]3C(=O)N(Cc4ccccc4)C(=O)[C@@H]3[C@]3(C)C(=O)N(c4cccc(F)c4)C(=O)N23)c1	10µM*	-8%	1%	u	x	x
COc1ccc(S(=O)(=O)NC(=O)C2(C)CCN2C(=O)c2cccc(F)c2)cc1 (stereo not drawn)	x	x	4%	x	x	x
CC(=O)c1ccc(NC(=O)CSc2ccc3nnc(-c4ccccn4)n3n2)cc1	u	1%	u	u	-2	-8
COc1ccc(CN(CC(=O)NC2CCCC2)C(=O)c2ccc(-c3ccccc3)[nH]2)cc1	u	-12%	u	7%	3	-13
COc1ccc(CN2C=C3C(=O)C(C)(OC(=O)CCc4ccccc4)C(=O)C=C3C=C2c2ccc(C#N)cc2)cc1 (stereo not drawn)	9.3µM*	-1%	-11%	u	6	60
CC1(C(=O)O)CCCN(C(=O)C2(c3ccc(Cl)cc3)CCCC2)C1 (stereo not drawn)	x	x	-4%	x	x	x
CCCn1c(/C=N/Nc2nc3ccccc3[nH]2)nc2ccccc21	1.9µM*	-50%	31%	4.1µM*	49*	46*
COc1ccccc1-c1nc(-c2ccccn2)no1	x	-18%	55%	3%	14	-5
[O-]/[N+](=C\C=C\c1ccccc1)c1ccccc1	72%	-3%	2%	126%	50*	133*
CCn1c(CNC(=O)c2cccnc2)cc2ccccc21	0%	-2%	1%	1%	-1	-7
COCC1CCN(C(=O)c2cc(COc3ccc(-n4cncn4)cc3)on2)C1 (stereo not drawn)	8%	3%	-10%	u	1	5
COCc1cc(C)nc(SCC(=O)Nc2ccc3c(c2)OCCO3)c1C#N	49%	0%	-1%	11%	11*	19
Clc1ccc(-n2ncc3c(N4CCCC4)ncnc32)cc1	279%	-1%	-1%	235%	77*	120*
Cc1cccc(/C=N/NC(=O)c2ccc(Br)cc2)c1	71%	-9%	7%	32%	34*	70*
CCOc1ccc(-c2noc(CCC(=O)NCCc3ccccc3)n2)cc1OC	37%	-1%	8%	u	5	-7
Cc1nn(C)cc1S(=O)(=O)Nc1cccc(Cl)c1	44%	-3%	21%	u	-5	-9
Cc1cc(Br)c2c(c1)=C(c1sc(N3CCCCCC3)nc1O)C(=O)N=2	u	3%	0%	23%	17*	63*
COC(=O)C1CN(C#N)N(c2ccc(Cl)cc2)C12c1ccccc1-c1ccccc12 (stereo not drawn)	3.3µM*	-81%	-9%	18%	-9	-15
O=C(NNS(=O)(=O)c1ccc(Cl)cc1)c1cccc(S(=O)(=O)N2CCOCC2)c1	2%	2%	34%	6%	-2	-6
CCOC(=O)c1cnn(-c2ccccn2)c1N	202%	3%	8%	u	63*	99*
CN(C(=O)c1cccc(Br)c1)C1CCS(=O)(=O)C1 (stereo not drawn)	11%	3%	-5%	11%	x	x
Nc1nonc1C(=O)N/N=C\c1cc2c(cc1Cl)OCO2	0%	-7%	-6%	-13%	44*	42*
SMILES	Pf growth 48h	SARS PLP yeast	AMA1-RON2 inh	Pf growth 96h	Cycloheximide cs	Shiga toxin inh
COc1ccc2oc(=O)c(C(=O)Nc3ccccc3C)cc2c1	45%	2%	-1%	0%	34*	x
Oc1ccc(COCc2ccccc2)c2cccnc12	3.3µM*	-3%	u	4.1µM*!	68*	147*
O=C(CNC(=S)N(Cc1ccccc1)Cc1ccccc1F)NCCc1ccc(Cl)cc1	12µM*	-5%	-23%	u	3	0
CN(CC(=O)Nc1cccc(F)c1)C(=O)CCNC(=O)c1ccc(Br)cc1	12%	u	-7%	-8%	22*	36
CCOc1ccc(CCNC(=O)C2CC(=O)N(c3ccc4c(c3)OCCO4)C2)cc1OCC (stereo not drawn)	u	0%	-2%	3.3µM*	x	x
Cc1c(NC(=O)[C@@H](NC(=O)c2ccc(Cl)c([N+](=O)[O-])c2)C(C)C)c(=O)n(-c2ccccc2)n1C	x	-12%	6%	x	x	x
COc1cc(C(=O)Nn2c(C)nc3ccccc3c2=O)cc(OC)c1OC	28%	-3%	-12%	0%	3	-18
Cc1ccc(NS(=O)(=O)c2cccc3nsnc23)cc1	u	-1%	0%	-5%	-2	6
COc1ccc(CN2CCc3ccc(NC(=O)CCc4ccccc4OC)cc3C2)c(O)c1	2.1µM*	-1%	-8%	-17%	8	2
OCCNc1c2c(nc3ccccc13)CCCC2	54%	8%	0%	-6%	-3	-10
CCCCCc1nc2ccccc2c(=O)n1N	-12%	-7%	2%	u	22*	-13
CC(O)CNc1nc2ccccc2n1-c1ncnc2sc3c(c12)CCC3 (stereo not drawn)	x	-6%	-10%	4.1µM*	2	1
O=C1c2cccnc2C(=O)N1Cc1ccc(S(=O)(=O)N2CCOc3ccccc32)cc1	13%	u	-1%	72%	1	-8
Cc1ccc(Cn2nnnc2CN2CCC(O)(c3ccc(F)cc3)CC2)cc1	13µM*	-4%	2%	36%	-2	2
Cc1ccc(NC(=O)CCNS(=O)(=O)c2ccc(Br)s2)cc1	2%	0%	-12%	21%	5	-15
Cc1ccc(-c2cc(C(=O)NCCCN3CCOCC3)c3ccccc3n2)cc1	u	2%	-3%	u	x	x
CSc1ccc(S(=O)(=O)NC2CC3CCC2C3)cc1 (stereo not drawn)	-10%	-13%	3%	u	-1	x
COC(=O)[C@H](CC(C)C)NC(=O)Nc1ccc(S(N)(=O)=O)cc1	-27%	-1%	-4%	-24%	7	-6
CCNC(=S)NNC(=O)c1cc(-c2cccc(OC)c2)nc2ccccc12	-5%	0%	18%	-27%	71*	43

Screens as filed in PubChem.
